The source made the active and inactive calls.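 Rule for the calls, unless noted: active = inhibition at or above 50% at 10 µM; inactive = inhibition below 50%.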
Tests used:
[1] = inhibitors of TNFa-induced NFkB p65 translocation, primary screen, imaging, HUVEC, MLSMR starter and 10KST1 sets (AID 438;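 active = inhibition above 20% together with a positive visual image hit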;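 note: compound added about 3h40 before a 20 min TNFalpha stimulation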;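 for inhibition: signal is the nuclear over cytoplasmic p65 intensity ratio per well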); details: HUVEC TNFa-induced p65 nuclear translocation; cell count: measured here: nuclei count (cytotoxicity indicator), at 2.08 µM; inhibition: at 2 µM, stronger effect = higher value, 0% TNFa-plus-vehicle, 100% no-TNFa wells
[2] = inhibitors of mutant huntingtin aggregation, primary screen, imaging, exon1htt(103Q)mCFP cells, high-content imaging (AID 483;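 active = visual image review flags a hit and inhibition of aggregation exceeds 20%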;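 note: compound exposure lasted 3 days before fixation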;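 for nuclei count: percent of the per-plate median nuclei count of sample wells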); details: exon1htt(103Q)mCFP cell line, aggregate imaging, at 2 µM; inhibition of aggregation: stronger effect = higher value; nuclei count: measured here: cell count, toxicity
[3] = inhibitors of E-selectin induction by TNFa, primary screen, imaging, HUVEC, immunofluorescence, MLSMR starter and 10KST1 sets (AID 487;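 active = visually confirmed hit in the image check and inhibition above 20%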;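 for inhibition: signal is fraction of cell area covered by stained E-selectin grains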;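 for nuclei count: 100% = median nuclei count of all wells on the same plate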); details: HUVEC TNFalpha-induced E-selectin immunofluorescence imaging, at 2 µM; inhibition: stronger effect = higher value; nuclei count: measured here: cell number, toxicity
[4] = molecular target: Voltage-gated potassium channel subunit beta-2 (Rattus norvegicus) (UniProt P62483); assay: KvBeta enzyme negative modulators, primary screen, biochemical, NADPH fluorescence (AID 622;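 active = fluorescence slope higher than the sample average by over 3 SD, cut at about -0.22 in these data, passing the limit was not always enough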;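 note: slope of raw intensity against log time taken from 70 to 1610 s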); details: recombinant KvBeta, 4-cyanobenzaldehyde reduction, at 10 µM, stronger effect = higher value
[5] = molecular target: Voltage-gated potassium channel subunit beta-2 (Rattus norvegicus) (UniProt P62483); assay: KvBeta positive modulators, primary screen, biochemical, NADPH fluorescence (AID 623;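 active = NADPH fluorescence slope more negative than the mean of all samples by about 3 SD, 99.7% confidence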;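 note: fluorescence intensity change per second fitted from 20 to 320 s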); details: Recombinant KvBeta, NADPH fluorescence decrease slope, 10 min; at 10 µM; stronger effect = lower value
[6] = molecular target: Alpha-2C adrenergic receptor (Homo sapiens) (UniProt P18825); assay: modulators of alpha2C/GIRK thallium flux, primary screen, cell-based, HEK293 alpha2C/GIRK1/2 (AID 624;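 active = fluorescence slope after compound addition differing from the mean of all screened samples at 99.7% confidence, in either direction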;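 note: slope of fluorescence ratio to pre-addition baseline per second over 15 to 24 s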); details: thallium flux BTC fluorescence, at 10 µM, actives lie on both sides
[7] = inhibitors of Sendai virus-induced IRF3 signaling, primary screen, TLR/RLR signaling modifier project, cell-based, Sendai virus stimulus, luciferase, 10K MLSCN set (AID 602276); details: HEK293 RL24 IRF3 luciferase reporter, at 10 µM, stronger effect = higher value;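 note: firefly luciferase from ISG56 promoter only with Renilla not read in this screen; 0% = Sendai virus plus DMSO and 100% = medium plus DMSO without virus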
[8] = inhibitors of poly I:C-induced TLR3 signaling, primary screen, cell-based, poly I:C stimulus, luciferase, 10K MLSCN set (AID 602277;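 active = inhibition of the reporter signal at or above 50%; inactive = inhibition below 50%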); details: HEK293-TLR3 RL24 IRF3 luciferase reporter, at 10 µM, stronger effect = higher value

Chain of Alpha-2C adrenergic receptor (Homo sapiens) (P18825 whole entry, looked up): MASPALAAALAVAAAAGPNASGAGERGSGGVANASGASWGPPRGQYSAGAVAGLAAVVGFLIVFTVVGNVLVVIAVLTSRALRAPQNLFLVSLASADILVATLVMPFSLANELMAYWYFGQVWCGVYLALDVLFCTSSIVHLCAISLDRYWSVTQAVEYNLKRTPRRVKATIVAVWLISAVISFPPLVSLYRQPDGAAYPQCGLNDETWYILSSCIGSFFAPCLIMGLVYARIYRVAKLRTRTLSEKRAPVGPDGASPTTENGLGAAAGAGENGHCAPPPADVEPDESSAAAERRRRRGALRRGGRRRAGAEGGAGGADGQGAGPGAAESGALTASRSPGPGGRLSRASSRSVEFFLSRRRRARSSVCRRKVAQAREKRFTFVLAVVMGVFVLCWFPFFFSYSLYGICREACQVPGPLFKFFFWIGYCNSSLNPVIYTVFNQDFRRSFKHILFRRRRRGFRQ
Chain of Voltage-gated potassium channel subunit beta-2 (Rattus norvegicus) (P62483 whole entry, looked up): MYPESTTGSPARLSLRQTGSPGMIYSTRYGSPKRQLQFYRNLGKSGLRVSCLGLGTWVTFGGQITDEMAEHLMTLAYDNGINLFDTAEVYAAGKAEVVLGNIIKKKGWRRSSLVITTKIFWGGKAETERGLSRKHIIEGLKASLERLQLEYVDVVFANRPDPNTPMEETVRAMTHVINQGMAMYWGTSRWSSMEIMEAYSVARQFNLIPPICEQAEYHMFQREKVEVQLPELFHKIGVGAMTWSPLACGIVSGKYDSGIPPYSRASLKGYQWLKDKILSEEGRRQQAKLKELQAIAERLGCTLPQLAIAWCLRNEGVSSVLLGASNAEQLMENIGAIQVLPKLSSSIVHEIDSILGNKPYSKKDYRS

Row | SMILES | cell count [1] | inhibition [1] | inhibition of aggregation [2] | nuclei count [2] [%] | inhibition [3] | nuclei count [3] [%] | fluorescence slope [4] | NADPH fluorescence slope [5] | slope [6] | inhibition [7] | inhibition [8]
1 | C=CCc1cccc2cc(C(=O)NCc3cccnc3)c(=O)oc12 | 329 | 3.5% (inactive) | -4.3% (inactive) | 101 | 4.6% (inactive) | 117 | -0.437 (inactive) | 1.5e-05 (inactive) | 0.00312 (inactive) | -3.91% (inactive) | 20.3% (inactive)
2 | CSc1oc(-c2ccccc2)nc1S(=O)(=O)c1ccc(F)cc1 | 417 | 8.3% (inactive) | 1% (inactive) | 101 | -45.5% (inactive) | 107 | -0.481 (inactive) | -3.1e-05 (inactive) | 0.00494 (inactive) | 16.4% (inactive) | 22.3% (inactive)
3 | O=C1C(Cl)=C(N2CCOCC2)C(=O)N1CCc1ccccc1 | 373 | 2.8% (inactive) | -26.1% (inactive) | 97.1 | -20.9% (inactive) | 94.6 | -0.356 (inactive) | -8.5e-06 (inactive) | 0.0076 (inactive) | -18.6% (inactive) | -16.7% (inactive)
4 | CCc1ccc(NC(=O)C2CC(=O)N(C(C)C)C2)cc1 (stereo unspecified) | 346 | -6.8% (inactive) | 23.8% (inactive) | 92.5 | -6.6% (inactive) | 75.6 | -0.62 (inactive) | 2.5e-05 (inactive) | 0.00536 (inactive) | 7.09% (inactive) | 0.245% (inactive)
5 | CC(NCc1ccco1)C(=O)N1CCc2ccccc2C1 (stereo unspecified) | 705 | -49% (inactive) | 6.5% (inactive) | 105 | 27% (inactive) | 108 | -0.48 (inactive) | -0.000253 (inactive) | 0.00559 (inactive) | -8.88% (inactive) | 1.37% (inactive)
6 | CCOC(=O)c1cnc(-n2cc(C)cn2)nc1Nc1ccccc1OC | 750 | -2.8% (inactive) | 17.8% (inactive) | 105 | 12.5% (inactive) | 114 | -0.641 (inactive) | -4.8e-05 (inactive) | 0.0064 (inactive) | 2.82% (inactive) | 10.8% (inactive)
7 | Cc1cccc(-n2ncc3c(N4CCC5(CC4)OCCO5)ncnc32)c1 | 617 | 1.3% (inactive) | -14.8% (inactive) | 97.6 | -15.1% (inactive) | 107 | -0.549 (inactive) | -6.5e-05 (inactive) | 0.00695 (inactive) | -34.4% (inactive) | -101% (inactive)
8 | Cc1ccc(-n2ncc3c(=O)[nH]c(SC(C)C)nc32)cc1 | 716 | -23.9% (inactive) | 2.6% (inactive) | 82.4 | -18.4% (inactive) | 126 | -0.455 (inactive) | -4.4e-06 (inactive) | 0.0066 (inactive) | 7.08% (inactive) | 21.6% (inactive)
9 | CCOC(=O)C1=C(O)C(=O)N(c2ccc(S(N)(=O)=O)cc2)C1c1ccccc1 (stereo unspecified) | 431 | -0.4% (inactive) | -10.8% (inactive) | 108 | -31.8% (inactive) | 117 | -0.61 (inactive) | -1.5e-05 (inactive) | 0.00391 (inactive) | 2.23% (inactive) | -14.6% (inactive)
10 | COc1cccc(-c2nnc(NC(=O)Cc3cccs3)s2)c1 | 710 | -5% (inactive) | 22% (inactive) | 79.8 | 1.2% (inactive) | 92 | -0.452 (inactive) | -3e-05 (inactive) | 0.00526 (inactive) | 2.67% (inactive) | -7.11% (inactive)
11 | COc1ccc(N2C(=O)CC(N3CCN(c4ccccc4F)CC3)C2=O)cc1 (stereo unspecified) | 698 | -8.7% (inactive) | -1.9% (inactive) | 108 | 32.2% (inactive) | 84.3 | -0.538 (inactive) | -2.3e-05 (inactive) | 0.00511 (inactive) | 6.58% (inactive) | 10.1% (inactive)
12 | Nn1c(SCC(=O)Nc2ccc(F)cc2)nnc1-c1cccnc1 | 74 | 55.5% (active) | -0.3% (inactive) | 111 | -112% (inactive) | 108 | -0.397 (inactive) | -0.000146 (inactive) | 0.00484 (inactive) | 12.6% (inactive) | 25.6% (inactive)
13 | Cc1ccccc1OCCn1c(=O)oc2ccccc21 | 316 | -4.7% (inactive) | -1.9% (inactive) | 144 | -43.9% (inactive) | 128 | -0.353 (inactive) | -8e-06 (inactive) | 0.00518 (inactive) | 5.52% (inactive) | -6.56% (inactive)
14 | O=C(O)CCC(=O)c1c[nH]c2ccccc12 | 458 | 0.5% (inactive) | 20% (inactive) | 103 | -43.2% (inactive) | 105 | -0.457 (inactive) | 9.9e-05 (inactive) | 0.00973 (inactive) | -16.3% (inactive) | 8.52% (inactive)
15 | COc1ccccc1Cn1c(-c2ccco2)nc2nc3ccccc3nc21 | 612 | -10.5% (inactive) | -8.4% (inactive) | 109 | -13.1% (inactive) | 117 | -0.366 (inactive) | -7.7e-06 (inactive) | 0.00597 (inactive) | 1.34% (inactive) | -13.9% (inactive)
16 | COc1ccc(Cl)cc1-c1n[nH]c(=S)o1 | 546 | 8.2% (inactive) | -5.3% (inactive) | 104 | -86.8% (inactive) | 111 | -0.378 (inactive) | -3.6e-05 (inactive) | 0.00602 (inactive) | 20.2% (inactive) | 23.5% (inactive)
17 | COCCN(CC(=O)NCc1ccccc1)C(=O)CCC(=O)Nc1ccccn1 | 663 | -4.4% (inactive) | 6.3% (inactive) | 86 | 38.3% (inactive) | 117 | -0.506 (inactive) | -2.7e-05 (inactive) | 0.00555 (inactive) | 19.1% (inactive) | 19.4% (inactive)
18 | COCCNC(=O)C(c1ccc(C)o1)N(Cc1ccc(F)cc1)C(=O)Cn1nnc2ccccc21 (stereo unspecified) | 591 | -8.1% (inactive) | -12.2% (inactive) | 121 | 12.3% (inactive) | 108 | -0.381 (inactive) | -7.3e-05 (inactive) | 0.00726 (inactive) | 9.7% (inactive) | 24.6% (inactive)
19 | COc1cccc(OCC(=O)Nc2ccccc2C(N)=O)c1 | 681 | 0.4% (inactive) | 9.9% (inactive) | 104 | -73.4% (inactive) | 110 | -0.517 (inactive) | 1.4e-05 (inactive) | 0.00589 (inactive) | -50.2% (inactive) | -121% (inactive)
20 | COc1ccccc1-c1nnc(SCc2ccccn2)n1C | 307 | 7.6% (inactive) | -5.8% (inactive) | 97.6 | -25.6% (inactive) | 104 | -0.581 (inactive) | 0.000106 (inactive) | 0.0056 (inactive) | -14.7% (inactive) | -10.3% (inactive)
21 | CCOc1ccc2[nH]c(=O)c(CN(Cc3nnnn3CCc3ccccc3)CC3CCCO3)cc2c1 (stereo unspecified) | 742 | -1.7% (inactive) | -4.9% (inactive) | 113 | 17.7% (inactive) | 107 | -0.476 (inactive) | -0.000196 (inactive) | 0.00465 (inactive) | 3.9% (inactive) | 16.9% (inactive)
22 | COc1ccc(OC)c(S(=O)(=O)N2CCN(c3c(C)cccc3C)CC2)c1 | 622 | 1.1% (inactive) | 30.2% (inactive) | 111 | -9.3% (inactive) | 102 | -0.541 (inactive) | -4.7e-05 (inactive) | 0.00796 (inactive) | 9.96% (inactive) | 30.5% (inactive)
23 | C=CCNC(=O)c1cccc(Br)c1 | 399 | 6.3% (inactive) | -3.3% (inactive) | 101 | -24.7% (inactive) | 115 | -0.448 (inactive) | 1.8e-05 (inactive) | 0.00497 (inactive) | -5.88% (inactive) | 7.57% (inactive)
24 | CS(=O)(=O)NCC(c1cccnc1)N1CCN(c2ccc(F)cc2)CC1 (stereo unspecified) | 250 | -10.2% (inactive) | 15.1% (inactive) | 33.8 | 27.3% (inactive) | 72.4 | -0.34 (inactive) | -4.2e-05 (inactive) | 0.00483 (inactive) | -3.05% (inactive) | 1.56% (inactive)
25 | CN(C)c1ccc(NC(=O)Cn2cc3c(n2)CCCC3)cc1 | 757 | -11% (inactive) | 17.1% (inactive) | 101 | -27.2% (inactive) | 103 | -0.406 (inactive) | -4.3e-05 (inactive) | 0.00475 (inactive) | -2.34% (inactive) | -8.59% (inactive)
26 | CCOC(=O)CN1C(=O)C(=O)c2cccc(C)c21 | 651 | -4.4% (inactive) | -8.1% (inactive) | 119 | -62.9% (inactive) | 119 | -0.601 (inactive) | -4.5e-05 (inactive) | 0.00699 (inactive) | 15.4% (inactive) | 34.9% (inactive)
